Test results as given in the supplement of paper PMC11732987, “Enantioselective OTUD7B fragment discovery through chemoproteomics screening and high-throughput optimisation” (Communications Chemistry, 2025).

Columns and labels:
Assay in all cases: log2 ratio of Biotin-Ahx-Ub-VS probe labelling (fragment/DMSO); higher = less target engagement (more negative = stronger competition), active = hit call of the paper (q ≤ 0.05, log2 ratio ≤ -1)
Settings in all cases: compound concentration: 200 uM; treatment time: 3 h
ALG13 = molecular target: T1, ALG13 (UniProt Q9NP73)
T1 sequence (whole entry): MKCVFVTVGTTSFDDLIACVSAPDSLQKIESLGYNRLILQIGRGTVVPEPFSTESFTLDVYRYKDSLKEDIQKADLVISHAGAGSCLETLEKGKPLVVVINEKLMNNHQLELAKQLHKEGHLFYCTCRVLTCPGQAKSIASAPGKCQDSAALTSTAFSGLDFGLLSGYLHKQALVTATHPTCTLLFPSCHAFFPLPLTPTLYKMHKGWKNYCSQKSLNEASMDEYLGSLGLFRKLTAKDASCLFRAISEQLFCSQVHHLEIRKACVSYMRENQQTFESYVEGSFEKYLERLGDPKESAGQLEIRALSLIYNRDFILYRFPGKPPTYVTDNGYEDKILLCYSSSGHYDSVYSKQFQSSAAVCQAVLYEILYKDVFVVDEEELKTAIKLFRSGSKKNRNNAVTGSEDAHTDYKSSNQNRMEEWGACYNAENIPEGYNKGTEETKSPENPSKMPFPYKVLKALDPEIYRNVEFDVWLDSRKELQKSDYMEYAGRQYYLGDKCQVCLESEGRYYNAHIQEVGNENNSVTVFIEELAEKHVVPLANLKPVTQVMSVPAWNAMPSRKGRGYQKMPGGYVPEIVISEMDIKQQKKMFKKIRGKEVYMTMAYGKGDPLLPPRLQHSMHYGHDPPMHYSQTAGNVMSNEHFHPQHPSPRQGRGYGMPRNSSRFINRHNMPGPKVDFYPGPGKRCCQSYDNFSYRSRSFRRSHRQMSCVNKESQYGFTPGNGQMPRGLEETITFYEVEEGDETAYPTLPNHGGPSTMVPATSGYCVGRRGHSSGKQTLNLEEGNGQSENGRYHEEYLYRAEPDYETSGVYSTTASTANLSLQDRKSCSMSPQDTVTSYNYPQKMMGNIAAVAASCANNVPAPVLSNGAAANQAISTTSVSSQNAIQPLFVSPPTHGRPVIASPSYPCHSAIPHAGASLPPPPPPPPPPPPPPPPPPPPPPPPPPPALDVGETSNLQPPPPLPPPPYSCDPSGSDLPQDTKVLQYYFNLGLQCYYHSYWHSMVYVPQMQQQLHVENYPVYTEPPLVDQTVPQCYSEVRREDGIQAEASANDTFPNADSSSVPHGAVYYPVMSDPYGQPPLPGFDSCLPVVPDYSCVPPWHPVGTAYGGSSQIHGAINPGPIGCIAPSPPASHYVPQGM
Outline: (§1)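 Fragment (200 µM) or vehicle was incubated for 3 h with triplicate HEK293T lysate samples of 495 µg, which were then treated with Biotin-Ahx-Ub-VS at 0.5 µM final for 1 h. Labelled DUBs were enriched on NeutrAvidin, digested with LysC and trypsin, and analysed by diaPASEF LC-MS/MS. Values are average log2 fragment/vehicle ratios from an unpaired t-test on global-median-normalised Spectronaut label-free quantities, using proteins with ≥2 unique peptides.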

ATXN3 = ATXN3 (UniProt P54252)
ATXN3, sequence (P54252 whole entry): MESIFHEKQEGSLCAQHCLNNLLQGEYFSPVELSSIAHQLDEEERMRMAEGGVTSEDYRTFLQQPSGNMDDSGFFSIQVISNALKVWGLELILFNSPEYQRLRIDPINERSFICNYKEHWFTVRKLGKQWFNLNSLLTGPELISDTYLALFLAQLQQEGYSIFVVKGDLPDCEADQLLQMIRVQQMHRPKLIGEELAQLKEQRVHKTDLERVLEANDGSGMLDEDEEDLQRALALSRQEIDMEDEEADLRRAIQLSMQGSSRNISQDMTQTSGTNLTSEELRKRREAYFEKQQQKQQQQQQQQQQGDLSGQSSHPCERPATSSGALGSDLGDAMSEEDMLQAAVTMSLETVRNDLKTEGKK
Outline: as §1

BAP1 = molecular target: T2, BAP1 (UniProt Q92560)
T2 sequence (whole entry): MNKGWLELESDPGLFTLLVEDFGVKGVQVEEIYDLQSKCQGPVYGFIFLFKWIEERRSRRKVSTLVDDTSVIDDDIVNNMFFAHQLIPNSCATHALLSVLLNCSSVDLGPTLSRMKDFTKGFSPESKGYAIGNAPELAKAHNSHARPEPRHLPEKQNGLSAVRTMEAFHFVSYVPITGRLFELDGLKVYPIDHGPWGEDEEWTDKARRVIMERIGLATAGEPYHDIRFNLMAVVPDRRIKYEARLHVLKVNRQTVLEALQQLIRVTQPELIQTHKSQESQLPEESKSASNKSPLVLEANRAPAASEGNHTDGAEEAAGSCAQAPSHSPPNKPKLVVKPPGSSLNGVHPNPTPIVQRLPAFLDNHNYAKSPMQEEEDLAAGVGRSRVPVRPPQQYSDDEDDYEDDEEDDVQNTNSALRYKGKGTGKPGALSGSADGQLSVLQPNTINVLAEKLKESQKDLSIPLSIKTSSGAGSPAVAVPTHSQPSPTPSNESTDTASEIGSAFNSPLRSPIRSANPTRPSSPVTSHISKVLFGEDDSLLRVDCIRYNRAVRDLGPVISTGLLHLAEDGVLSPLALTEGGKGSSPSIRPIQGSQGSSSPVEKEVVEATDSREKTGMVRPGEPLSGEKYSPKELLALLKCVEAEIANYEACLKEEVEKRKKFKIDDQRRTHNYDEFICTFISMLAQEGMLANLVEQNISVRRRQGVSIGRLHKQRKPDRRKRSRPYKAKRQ
Outline: as §1

EIF3F = EIF3F (UniProt O00303)
EIF3F, sequence (O00303 whole entry): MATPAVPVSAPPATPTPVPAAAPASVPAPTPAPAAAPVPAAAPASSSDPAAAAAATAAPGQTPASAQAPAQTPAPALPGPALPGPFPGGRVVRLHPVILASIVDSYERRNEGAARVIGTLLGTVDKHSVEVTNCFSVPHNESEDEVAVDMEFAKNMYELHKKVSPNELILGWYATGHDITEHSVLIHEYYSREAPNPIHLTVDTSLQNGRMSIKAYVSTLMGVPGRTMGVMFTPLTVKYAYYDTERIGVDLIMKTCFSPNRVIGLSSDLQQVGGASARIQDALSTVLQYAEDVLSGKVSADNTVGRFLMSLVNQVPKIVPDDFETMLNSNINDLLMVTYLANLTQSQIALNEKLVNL
Outline: as §1

EIF3H = EIF3H (UniProt O15372)
EIF3H, sequence (O15372 whole entry): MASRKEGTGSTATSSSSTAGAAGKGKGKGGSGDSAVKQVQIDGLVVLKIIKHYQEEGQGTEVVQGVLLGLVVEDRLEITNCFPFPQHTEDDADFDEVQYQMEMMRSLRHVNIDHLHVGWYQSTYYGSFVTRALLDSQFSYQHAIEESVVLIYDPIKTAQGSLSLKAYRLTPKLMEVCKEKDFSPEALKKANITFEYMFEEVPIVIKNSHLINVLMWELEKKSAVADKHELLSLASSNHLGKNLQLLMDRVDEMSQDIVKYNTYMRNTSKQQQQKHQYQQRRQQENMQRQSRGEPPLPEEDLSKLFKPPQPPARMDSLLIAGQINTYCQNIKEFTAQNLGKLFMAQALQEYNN
Outline: as §1

FAM105A = molecular target: T3, FAM105A (UniProt Q9NUU6)
T3 sequence (whole entry): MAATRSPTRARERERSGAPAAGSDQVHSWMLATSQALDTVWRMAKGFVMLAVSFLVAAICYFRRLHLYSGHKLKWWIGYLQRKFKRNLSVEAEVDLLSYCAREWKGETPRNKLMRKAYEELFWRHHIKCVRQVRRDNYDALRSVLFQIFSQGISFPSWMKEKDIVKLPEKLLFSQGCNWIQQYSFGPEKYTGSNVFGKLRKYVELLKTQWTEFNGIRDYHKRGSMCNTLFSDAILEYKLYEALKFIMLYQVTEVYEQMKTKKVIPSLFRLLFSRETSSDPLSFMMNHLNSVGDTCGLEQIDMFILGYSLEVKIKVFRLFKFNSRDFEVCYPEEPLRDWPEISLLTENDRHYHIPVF
Outline: as §1

OTUB1 = OTUB1 (UniProt Q96FW1)
OTUB1, sequence (Q96FW1 whole entry): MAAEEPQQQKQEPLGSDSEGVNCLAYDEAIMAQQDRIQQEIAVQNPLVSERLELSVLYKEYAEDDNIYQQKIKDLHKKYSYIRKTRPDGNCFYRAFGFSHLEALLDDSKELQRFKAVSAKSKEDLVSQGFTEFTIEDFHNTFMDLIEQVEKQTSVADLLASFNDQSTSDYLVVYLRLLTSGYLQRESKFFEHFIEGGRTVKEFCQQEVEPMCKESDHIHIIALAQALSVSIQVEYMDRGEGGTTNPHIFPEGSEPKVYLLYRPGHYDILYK
Outline: as §1

OTUD4 = molecular target: T4, OTUD4 (UniProt Q01804)
T4 sequence (whole entry): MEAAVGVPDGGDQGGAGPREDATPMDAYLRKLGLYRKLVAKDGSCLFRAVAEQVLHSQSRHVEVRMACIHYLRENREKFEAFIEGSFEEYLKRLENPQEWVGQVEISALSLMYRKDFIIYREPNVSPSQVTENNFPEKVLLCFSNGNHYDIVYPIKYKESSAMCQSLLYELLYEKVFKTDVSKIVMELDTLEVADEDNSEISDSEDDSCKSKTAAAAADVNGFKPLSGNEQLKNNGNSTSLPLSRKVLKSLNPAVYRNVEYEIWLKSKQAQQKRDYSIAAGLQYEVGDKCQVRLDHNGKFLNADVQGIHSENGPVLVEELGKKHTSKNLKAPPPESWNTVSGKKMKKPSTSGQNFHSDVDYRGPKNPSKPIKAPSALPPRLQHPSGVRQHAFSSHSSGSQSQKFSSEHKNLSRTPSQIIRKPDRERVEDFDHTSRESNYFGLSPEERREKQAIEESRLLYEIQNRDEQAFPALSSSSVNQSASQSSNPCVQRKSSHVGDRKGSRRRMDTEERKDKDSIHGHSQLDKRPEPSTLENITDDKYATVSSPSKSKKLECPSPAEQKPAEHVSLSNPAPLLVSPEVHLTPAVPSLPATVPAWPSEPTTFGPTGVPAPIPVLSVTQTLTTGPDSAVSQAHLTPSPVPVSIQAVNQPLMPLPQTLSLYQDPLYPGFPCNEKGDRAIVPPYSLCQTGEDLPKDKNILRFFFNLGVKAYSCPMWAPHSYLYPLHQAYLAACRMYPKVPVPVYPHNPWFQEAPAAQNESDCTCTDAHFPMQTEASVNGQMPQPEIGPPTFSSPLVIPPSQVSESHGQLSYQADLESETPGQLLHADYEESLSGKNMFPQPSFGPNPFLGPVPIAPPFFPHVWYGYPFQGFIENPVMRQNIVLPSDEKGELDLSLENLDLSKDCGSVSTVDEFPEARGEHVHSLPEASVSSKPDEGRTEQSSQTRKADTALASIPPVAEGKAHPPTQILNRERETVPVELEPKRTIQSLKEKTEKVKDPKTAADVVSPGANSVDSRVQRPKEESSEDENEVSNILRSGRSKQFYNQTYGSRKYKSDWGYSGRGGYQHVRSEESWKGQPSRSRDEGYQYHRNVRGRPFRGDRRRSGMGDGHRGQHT
Outline: as §1

OTUD5 = molecular target: T5, OTUD5 (UniProt Q96G74)
T5 sequence (whole entry): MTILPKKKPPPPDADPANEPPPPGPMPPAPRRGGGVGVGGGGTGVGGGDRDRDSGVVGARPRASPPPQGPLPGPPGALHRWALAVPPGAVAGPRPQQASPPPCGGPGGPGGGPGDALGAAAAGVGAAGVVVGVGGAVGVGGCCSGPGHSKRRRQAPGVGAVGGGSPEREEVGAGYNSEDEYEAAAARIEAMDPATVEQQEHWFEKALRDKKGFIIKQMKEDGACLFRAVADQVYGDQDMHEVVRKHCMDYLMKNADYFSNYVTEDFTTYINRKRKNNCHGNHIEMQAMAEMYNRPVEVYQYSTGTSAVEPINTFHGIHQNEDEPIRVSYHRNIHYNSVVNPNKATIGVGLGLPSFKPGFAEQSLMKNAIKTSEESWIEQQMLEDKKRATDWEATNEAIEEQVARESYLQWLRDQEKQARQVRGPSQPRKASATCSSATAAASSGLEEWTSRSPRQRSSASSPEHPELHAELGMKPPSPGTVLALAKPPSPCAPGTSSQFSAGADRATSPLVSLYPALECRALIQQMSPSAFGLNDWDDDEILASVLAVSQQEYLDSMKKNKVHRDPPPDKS
Outline: as §1

Measured: log2 ratio of Biotin-Ahx-Ub-VS probe labelling

Cc1ccc(C)c(NC(=O)CCl)c1
active: BAP1 -3.51
inactive: ALG13 0.0947 | ATXN3 -0.548 | EIF3F -0.246 | EIF3H 0.0185 | FAM105A -0.0979 | OTUB1 -0.23 | OTUD4 -0.598 | OTUD5 -0.833
